The text below walks through data of publication PMC7862700, “An all-to-all approach to the identification of sequence-specific readers for epigenetic DNA modifications on cytosine”.

Holding throughout (assay): DAPPL (digital affinity profiling via proximity ligation, sequencing); 10 mM Tris-HCl pH 7.5, 50 mM NaCl, 1 mM DTT, 4% glycerol, room temperature, 30 min; GST-TFs on glutathione beads, 16-mer random dsDNA library, 0.1% formaldehyde crosslink after washing; high values mean tight binding
The target of assay [1] is T1, FEV (Homo sapiens, UniProt Q99581 1-238).
T1 sequence: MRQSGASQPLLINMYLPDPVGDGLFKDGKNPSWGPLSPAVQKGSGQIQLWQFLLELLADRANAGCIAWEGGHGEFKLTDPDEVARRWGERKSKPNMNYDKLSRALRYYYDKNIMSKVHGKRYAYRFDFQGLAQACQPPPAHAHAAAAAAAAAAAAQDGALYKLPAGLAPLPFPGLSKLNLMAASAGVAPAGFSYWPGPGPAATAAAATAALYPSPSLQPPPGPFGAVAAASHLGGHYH
The following applies: protein: recombinant; tags: N-terminal GST; dsDNA, one strand shown. The method in brief:
(§1)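 Yeast served to express human transcription factors as GST fusions, which were then captured on glutathione beads and labelled with DNA barcodes. Pooled with a tag-only sample, they were incubated with 200 nmole of a 16-mer random double-stranded DNA library for 30 min at room temperature in Tris/NaCl/DTT/glycerol buffer, washed, crosslinked with 0.1% formaldehyde, ligated by proximity, amplified by PCR and sequenced. Dividing each hexamer's read frequency for a factor by its frequency for the tag-only sample gives the binding signal.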

Assay [2] concerns the target ETV5 (Homo sapiens, UniProt P41161 1-510). The following applies: protein: recombinant; tags: N-terminal GST; dsDNA, one strand shown. The method in brief: as §1
Assay [3] deals with HSF1 (Homo sapiens, UniProt Q00613 1-529). As to conditions: protein: recombinant; tags: N-terminal GST; chain copies: 3; dsDNA, one strand shown. The essentials:
as §1

The target of assay [4] is T2, SPIC (Homo sapiens, UniProt Q8N5J4 1-248).
T2 sequence: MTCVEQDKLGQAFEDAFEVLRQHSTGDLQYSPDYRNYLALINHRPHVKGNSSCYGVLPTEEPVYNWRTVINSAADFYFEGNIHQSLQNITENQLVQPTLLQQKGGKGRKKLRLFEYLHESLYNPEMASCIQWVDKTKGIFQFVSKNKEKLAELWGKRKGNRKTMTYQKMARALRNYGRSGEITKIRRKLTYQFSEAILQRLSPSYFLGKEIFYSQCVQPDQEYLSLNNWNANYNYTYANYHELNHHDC
The following applies: protein: recombinant; tags: N-terminal GST; dsDNA, one strand shown. The essentials: as §1

Assay [5] addresses ELF4 (Homo sapiens, UniProt Q99607 1-663). The following applies: protein: recombinant; tags: N-terminal GST; dsDNA, one strand shown. The method in brief:
as §1

Assay [6] deals with T3, ELK4 (Homo sapiens, UniProt P28324-2 1-405).
T3 sequence: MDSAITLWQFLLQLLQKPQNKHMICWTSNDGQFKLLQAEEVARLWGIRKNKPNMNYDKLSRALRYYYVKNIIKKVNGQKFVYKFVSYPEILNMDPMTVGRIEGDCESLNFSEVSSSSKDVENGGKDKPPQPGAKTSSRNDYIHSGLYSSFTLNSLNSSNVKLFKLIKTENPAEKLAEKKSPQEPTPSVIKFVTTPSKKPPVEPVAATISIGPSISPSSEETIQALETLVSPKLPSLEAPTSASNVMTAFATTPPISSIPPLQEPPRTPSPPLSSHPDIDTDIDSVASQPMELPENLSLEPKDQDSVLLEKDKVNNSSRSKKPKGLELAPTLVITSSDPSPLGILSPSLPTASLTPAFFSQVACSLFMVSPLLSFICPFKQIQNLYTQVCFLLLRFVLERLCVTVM
The following applies: protein: recombinant; tags: N-terminal GST; dsDNA, one strand shown. The essentials:
as §1

For assay [7], the target named is T4, ETV2 (Homo sapiens, UniProt O00321 1-342).
T4 sequence: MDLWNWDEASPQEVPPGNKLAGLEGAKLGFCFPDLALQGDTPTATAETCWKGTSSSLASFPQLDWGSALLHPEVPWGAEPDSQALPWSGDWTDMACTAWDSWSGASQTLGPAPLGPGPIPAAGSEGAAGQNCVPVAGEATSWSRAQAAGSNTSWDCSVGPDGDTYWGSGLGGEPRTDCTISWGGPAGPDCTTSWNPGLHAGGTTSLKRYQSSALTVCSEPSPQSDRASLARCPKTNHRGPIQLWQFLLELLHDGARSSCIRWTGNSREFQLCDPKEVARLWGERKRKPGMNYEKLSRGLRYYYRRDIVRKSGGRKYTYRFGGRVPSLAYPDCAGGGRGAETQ
The following applies: protein: recombinant; tags: N-terminal GST; dsDNA, one strand shown. The essentials:
as §1

In assay [8] the target is T5, ELF3 (Homo sapiens, UniProt P78545 1-371).
T5 sequence: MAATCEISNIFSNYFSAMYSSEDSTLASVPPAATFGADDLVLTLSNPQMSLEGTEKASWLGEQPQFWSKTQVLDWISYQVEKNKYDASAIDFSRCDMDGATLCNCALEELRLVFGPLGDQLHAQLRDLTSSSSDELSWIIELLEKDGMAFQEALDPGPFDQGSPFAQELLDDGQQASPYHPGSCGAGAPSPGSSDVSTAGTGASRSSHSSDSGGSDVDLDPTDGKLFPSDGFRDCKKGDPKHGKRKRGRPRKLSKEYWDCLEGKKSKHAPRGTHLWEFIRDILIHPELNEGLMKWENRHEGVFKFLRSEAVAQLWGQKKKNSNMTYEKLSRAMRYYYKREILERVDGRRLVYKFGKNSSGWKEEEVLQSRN
As to conditions: protein: recombinant; tags: N-terminal GST; dsDNA, one strand shown. The essentials: as §1

The target in assay [9] is CRX (Homo sapiens, UniProt O43186 1-299). The following applies: protein: recombinant; tags: N-terminal GST; dsDNA, one strand shown. The method in brief:
as §1

Assay [10] deals with ETV1 (Homo sapiens, UniProt P50549 1-477). The following applies: protein: recombinant; tags: N-terminal GST; dsDNA, one strand shown. The method in brief: as §1
ETV1, sequence (P50549 whole entry): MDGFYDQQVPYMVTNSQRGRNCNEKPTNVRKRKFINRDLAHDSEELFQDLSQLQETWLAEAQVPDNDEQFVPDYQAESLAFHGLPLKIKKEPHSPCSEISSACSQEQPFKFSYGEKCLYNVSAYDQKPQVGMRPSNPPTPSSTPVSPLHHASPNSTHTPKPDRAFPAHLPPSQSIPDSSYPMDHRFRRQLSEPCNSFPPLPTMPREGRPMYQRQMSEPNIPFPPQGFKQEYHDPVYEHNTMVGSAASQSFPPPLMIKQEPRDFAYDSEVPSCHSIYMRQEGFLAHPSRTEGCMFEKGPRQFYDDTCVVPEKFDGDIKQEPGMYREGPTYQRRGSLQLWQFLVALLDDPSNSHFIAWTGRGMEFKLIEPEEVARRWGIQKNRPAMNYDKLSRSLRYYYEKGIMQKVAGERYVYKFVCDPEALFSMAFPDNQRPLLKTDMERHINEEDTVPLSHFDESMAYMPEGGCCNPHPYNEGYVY
The target of assay [11] is T6, ERF (Homo sapiens, UniProt P50548 1-548).
T6 sequence: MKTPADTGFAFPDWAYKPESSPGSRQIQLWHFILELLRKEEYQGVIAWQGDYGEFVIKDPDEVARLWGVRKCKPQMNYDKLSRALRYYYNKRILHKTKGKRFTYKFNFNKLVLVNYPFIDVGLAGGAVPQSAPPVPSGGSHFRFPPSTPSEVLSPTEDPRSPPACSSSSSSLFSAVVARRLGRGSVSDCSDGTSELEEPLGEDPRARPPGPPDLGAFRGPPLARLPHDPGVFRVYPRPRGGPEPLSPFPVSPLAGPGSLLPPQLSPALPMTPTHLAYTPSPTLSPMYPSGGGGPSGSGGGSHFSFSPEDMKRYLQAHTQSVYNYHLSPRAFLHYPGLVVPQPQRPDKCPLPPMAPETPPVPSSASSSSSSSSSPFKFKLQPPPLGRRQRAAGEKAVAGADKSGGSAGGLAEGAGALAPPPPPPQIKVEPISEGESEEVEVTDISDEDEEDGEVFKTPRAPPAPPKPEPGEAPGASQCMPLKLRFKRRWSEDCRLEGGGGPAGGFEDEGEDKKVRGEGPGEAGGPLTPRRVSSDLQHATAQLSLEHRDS
As to conditions: protein: recombinant; tags: N-terminal GST; dsDNA, one strand shown. The essentials:
as §1

In assay [12] the target is T7, ETV3L (Homo sapiens, UniProt Q6ZN32 1-361).
T7 sequence: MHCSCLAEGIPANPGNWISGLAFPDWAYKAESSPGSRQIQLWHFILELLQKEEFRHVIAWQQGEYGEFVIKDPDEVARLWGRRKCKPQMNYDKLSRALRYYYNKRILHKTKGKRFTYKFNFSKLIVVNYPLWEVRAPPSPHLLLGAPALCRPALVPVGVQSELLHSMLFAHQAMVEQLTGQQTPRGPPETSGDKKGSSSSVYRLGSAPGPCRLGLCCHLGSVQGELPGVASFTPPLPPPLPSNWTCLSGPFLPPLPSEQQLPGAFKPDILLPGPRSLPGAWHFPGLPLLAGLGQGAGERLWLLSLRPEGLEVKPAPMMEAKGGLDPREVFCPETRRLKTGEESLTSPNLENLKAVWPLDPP
The following applies: protein: recombinant; tags: N-terminal GST; dsDNA, one strand shown. The essentials:
as §1

Assay [13] addresses T8, ETS2 (Homo sapiens, UniProt P15036 1-469).
T8 sequence: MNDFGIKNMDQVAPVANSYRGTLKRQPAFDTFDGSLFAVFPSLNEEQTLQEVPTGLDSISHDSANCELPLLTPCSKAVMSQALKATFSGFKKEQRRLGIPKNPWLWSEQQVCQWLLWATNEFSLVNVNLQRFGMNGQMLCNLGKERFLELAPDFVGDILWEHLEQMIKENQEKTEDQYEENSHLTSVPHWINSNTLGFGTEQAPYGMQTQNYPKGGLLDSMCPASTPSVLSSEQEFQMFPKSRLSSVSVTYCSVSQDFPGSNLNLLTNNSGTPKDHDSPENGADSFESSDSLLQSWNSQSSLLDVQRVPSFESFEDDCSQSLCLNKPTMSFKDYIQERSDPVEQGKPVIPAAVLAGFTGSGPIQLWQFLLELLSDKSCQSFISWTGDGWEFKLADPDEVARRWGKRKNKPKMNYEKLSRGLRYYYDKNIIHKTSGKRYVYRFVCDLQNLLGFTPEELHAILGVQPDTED
As to conditions: protein: recombinant; tags: N-terminal GST; dsDNA, one strand shown. The essentials:
as §1

The target of assay [14] is T9, SPDEF (Homo sapiens, UniProt O95238 1-335).
T9 sequence: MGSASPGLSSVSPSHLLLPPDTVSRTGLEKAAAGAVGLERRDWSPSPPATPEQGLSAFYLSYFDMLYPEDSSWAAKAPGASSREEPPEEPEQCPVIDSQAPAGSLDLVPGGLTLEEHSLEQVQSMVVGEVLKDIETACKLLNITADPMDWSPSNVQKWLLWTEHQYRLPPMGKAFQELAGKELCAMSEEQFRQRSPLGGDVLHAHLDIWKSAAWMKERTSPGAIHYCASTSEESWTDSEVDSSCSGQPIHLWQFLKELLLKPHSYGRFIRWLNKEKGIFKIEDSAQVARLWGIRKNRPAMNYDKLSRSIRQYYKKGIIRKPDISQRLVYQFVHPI
As to conditions: protein: recombinant; tags: N-terminal GST; dsDNA, one strand shown. The essentials:
as §1

For assay [15], the target named is T10, ETV7 (Homo sapiens, UniProt Q9Y603 1-341).
T10 sequence: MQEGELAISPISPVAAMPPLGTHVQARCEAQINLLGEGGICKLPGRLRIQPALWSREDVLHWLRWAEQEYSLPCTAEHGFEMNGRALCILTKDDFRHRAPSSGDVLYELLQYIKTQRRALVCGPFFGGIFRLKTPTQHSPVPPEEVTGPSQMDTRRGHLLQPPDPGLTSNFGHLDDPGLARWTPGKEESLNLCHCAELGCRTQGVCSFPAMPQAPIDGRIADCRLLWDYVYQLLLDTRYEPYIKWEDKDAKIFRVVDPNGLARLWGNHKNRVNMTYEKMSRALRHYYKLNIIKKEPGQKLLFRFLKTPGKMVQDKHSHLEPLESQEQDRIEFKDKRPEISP
The following applies: protein: recombinant; tags: N-terminal GST; dsDNA, one strand shown. The essentials: as §1

Assay [16] addresses T11, ELF5 (Homo sapiens, UniProt Q9UKW6-2 1-255).
T11 sequence: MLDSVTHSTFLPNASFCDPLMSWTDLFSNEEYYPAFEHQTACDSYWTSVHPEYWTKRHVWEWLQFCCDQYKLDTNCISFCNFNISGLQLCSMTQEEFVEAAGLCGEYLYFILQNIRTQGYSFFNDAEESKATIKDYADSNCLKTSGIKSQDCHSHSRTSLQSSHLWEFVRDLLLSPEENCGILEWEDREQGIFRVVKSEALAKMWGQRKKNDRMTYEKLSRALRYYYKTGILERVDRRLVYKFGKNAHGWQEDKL
The following applies: protein: recombinant; tags: N-terminal GST; dsDNA, one strand shown. The essentials:
as §1

In assay [17] the target is T12, ETV3 (Homo sapiens, UniProt P41162-2 1-143).
T12 sequence: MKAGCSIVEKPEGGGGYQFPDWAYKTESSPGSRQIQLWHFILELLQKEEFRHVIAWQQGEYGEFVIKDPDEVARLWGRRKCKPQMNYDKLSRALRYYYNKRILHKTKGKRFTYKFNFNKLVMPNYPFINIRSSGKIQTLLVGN
As to conditions: protein: recombinant; tags: N-terminal GST; dsDNA, one strand shown. The essentials: as §1

For assay [18], the target named is ETV6 (Homo sapiens, UniProt P41212 1-452). The following applies: protein: recombinant; tags: N-terminal GST; dsDNA, one strand shown. The essentials:
as §1

ETV6, sequence (P41212 whole entry): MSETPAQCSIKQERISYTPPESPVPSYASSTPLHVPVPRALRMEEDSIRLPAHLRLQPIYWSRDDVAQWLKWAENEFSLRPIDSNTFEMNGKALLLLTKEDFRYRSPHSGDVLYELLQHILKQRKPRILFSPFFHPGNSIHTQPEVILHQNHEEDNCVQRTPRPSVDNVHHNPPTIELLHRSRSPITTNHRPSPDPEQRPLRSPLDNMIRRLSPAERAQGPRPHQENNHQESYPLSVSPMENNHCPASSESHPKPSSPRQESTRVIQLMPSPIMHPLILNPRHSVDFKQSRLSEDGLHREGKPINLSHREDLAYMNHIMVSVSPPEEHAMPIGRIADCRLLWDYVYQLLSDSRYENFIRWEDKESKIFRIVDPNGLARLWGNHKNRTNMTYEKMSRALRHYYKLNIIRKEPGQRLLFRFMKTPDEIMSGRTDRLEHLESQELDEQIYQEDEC
ELF4, sequence (Q99607 whole entry): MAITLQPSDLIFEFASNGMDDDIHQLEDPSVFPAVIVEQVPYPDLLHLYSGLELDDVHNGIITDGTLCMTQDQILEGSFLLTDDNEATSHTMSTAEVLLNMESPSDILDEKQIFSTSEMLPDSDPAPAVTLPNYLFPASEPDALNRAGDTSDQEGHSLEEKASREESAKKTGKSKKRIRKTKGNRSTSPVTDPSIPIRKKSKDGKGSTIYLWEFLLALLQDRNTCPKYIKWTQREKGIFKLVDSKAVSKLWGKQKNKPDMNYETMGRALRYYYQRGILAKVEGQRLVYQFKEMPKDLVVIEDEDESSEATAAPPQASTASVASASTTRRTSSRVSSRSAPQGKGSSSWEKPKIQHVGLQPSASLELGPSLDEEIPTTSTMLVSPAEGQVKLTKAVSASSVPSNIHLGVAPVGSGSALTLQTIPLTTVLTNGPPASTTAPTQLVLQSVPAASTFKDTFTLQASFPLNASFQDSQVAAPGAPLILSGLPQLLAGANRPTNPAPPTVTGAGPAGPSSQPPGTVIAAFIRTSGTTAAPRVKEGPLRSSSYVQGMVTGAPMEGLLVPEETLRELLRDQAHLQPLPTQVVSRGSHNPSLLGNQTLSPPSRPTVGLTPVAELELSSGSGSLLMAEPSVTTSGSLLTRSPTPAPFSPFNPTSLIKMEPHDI
CRX, sequence (O43186 whole entry): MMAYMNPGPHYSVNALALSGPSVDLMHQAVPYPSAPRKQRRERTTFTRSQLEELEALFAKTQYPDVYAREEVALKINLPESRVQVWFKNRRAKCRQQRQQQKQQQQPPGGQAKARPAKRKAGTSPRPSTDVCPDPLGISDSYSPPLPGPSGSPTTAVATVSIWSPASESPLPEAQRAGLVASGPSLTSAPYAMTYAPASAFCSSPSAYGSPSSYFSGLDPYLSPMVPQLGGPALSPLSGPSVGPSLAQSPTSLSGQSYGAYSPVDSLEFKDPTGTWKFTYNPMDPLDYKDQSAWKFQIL
HSF1, sequence (Q00613 whole entry): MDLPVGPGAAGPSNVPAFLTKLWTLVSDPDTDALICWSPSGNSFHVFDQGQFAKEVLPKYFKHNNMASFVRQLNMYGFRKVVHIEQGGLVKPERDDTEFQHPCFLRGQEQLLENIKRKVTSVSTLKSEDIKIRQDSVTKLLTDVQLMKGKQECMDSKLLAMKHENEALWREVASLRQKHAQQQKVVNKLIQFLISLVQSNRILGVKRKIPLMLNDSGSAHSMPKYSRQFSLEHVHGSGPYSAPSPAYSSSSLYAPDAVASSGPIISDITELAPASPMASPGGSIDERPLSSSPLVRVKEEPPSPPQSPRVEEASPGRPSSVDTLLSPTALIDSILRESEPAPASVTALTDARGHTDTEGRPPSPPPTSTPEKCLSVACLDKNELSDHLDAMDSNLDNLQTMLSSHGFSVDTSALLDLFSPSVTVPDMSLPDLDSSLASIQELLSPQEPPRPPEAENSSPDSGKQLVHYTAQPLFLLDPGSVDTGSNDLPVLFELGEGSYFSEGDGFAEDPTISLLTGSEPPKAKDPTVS
ETV5, sequence (P41161 whole entry): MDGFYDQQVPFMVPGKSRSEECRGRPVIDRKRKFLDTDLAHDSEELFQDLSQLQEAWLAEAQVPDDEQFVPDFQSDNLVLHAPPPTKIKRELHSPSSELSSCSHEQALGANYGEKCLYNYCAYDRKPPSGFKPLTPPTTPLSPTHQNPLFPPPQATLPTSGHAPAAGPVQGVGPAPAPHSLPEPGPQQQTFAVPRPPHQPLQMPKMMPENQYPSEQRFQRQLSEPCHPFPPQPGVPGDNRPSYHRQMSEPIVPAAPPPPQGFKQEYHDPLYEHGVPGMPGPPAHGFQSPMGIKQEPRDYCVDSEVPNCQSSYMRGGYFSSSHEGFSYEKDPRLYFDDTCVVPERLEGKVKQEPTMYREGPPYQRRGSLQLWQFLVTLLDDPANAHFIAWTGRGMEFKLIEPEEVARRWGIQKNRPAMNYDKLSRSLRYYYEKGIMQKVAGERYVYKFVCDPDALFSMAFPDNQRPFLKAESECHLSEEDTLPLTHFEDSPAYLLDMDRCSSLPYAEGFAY

Turning to TTGTTC, the binding signal is 1.43 fold enrichment (6-mer frequency, TF over GST control) in [1]; 1.48 fold enrichment (6-mer frequency, TF over GST control) in assay [2]; 1.89 fold enrichment (6-mer frequency, TF over GST control) in [3]; 1.48 fold enrichment (6-mer frequency, TF over GST control) in assay [4]; 1.37 fold enrichment (6-mer frequency, TF over GST control) in [5]; 1.48 fold enrichment (6-mer frequency, TF over GST control) in [6]. Also, the binding signal in [7] is 1.48 fold enrichment (6-mer frequency, TF over GST control); in assay [8] it was 1.33 fold enrichment (6-mer frequency, TF over GST control); in assay [9], 1.43 fold enrichment (6-mer frequency, TF over GST control); in [10] it was 1.49 fold enrichment (6-mer frequency, TF over GST control); in assay [11], 1.63 fold enrichment (6-mer frequency, TF over GST control); in assay [12], 1.44 fold enrichment (6-mer frequency, TF over GST control). Besides, the binding signal in assay [13] was 1.33 fold enrichment (6-mer frequency, TF over GST control); in assay [14], 1.48 fold enrichment (6-mer frequency, TF over GST control); in assay [15], 1.44 fold enrichment (6-mer frequency, TF over GST control); in assay [16], 1.55 fold enrichment (6-mer frequency, TF over GST control); in [17] it was 1.52 fold enrichment (6-mer frequency, TF over GST control); in assay [18], 1.46 fold enrichment (6-mer frequency, TF over GST control).
